Activity calls are given as the source filed them.
What was measured:
[1] = small molecules captured by biotinylated probe aFSTL3 – biochemical, small-molecule microarray, fluorescence 635/667, stem cell growth factor project, primary screen (AID 1064); details: higher = more signal;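 further: measures binding of the biotinylated anti-FSTL3 antibody to printed compounds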
[2] = binders from COS7 lysate, DM2A8 probe, primary screen, torsin A project, cell lysate, small-molecule microarray, fluorescence 635/667 (AID 1065); details: higher = more signal, COS7 lysate expressing mutant human TOR1A
[3] = small molecules captured by biotinylated probe aFGF2 – biochemical, small-molecule microarray, fluorescence 635/667, stem cell growth factor project, primary screen (AID 1067); details: higher = more signal;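 further: measures binding of biotinylated aFGF2 protein to printed compounds on slides; z-score merges feature fluorescence and signal-to-noise across triplicate slides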
[4] = small molecules captured by biotinylated probe aFGF10 – biochemical, small-molecule microarray, fluorescence 635/667, stem cell growth factor project, primary screen (AID 1071); details: higher = more signal;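 further: score merges 667 nm spot intensity and signal to noise from triplicate slides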
[5] = target: Neurogenic locus notch homolog protein 2 (Homo sapiens) (UniProt Q04721); test: small molecules binding Notch2 protein – biochemical, small-molecule microarray, 635 nm fluorescence, stem cell growth factors, primary screen (AID 1073); details: higher = more signal
Neurogenic locus notch homolog protein 2 (Homo sapiens), sequence (Q04721 whole entry, looked up, canonical isoform): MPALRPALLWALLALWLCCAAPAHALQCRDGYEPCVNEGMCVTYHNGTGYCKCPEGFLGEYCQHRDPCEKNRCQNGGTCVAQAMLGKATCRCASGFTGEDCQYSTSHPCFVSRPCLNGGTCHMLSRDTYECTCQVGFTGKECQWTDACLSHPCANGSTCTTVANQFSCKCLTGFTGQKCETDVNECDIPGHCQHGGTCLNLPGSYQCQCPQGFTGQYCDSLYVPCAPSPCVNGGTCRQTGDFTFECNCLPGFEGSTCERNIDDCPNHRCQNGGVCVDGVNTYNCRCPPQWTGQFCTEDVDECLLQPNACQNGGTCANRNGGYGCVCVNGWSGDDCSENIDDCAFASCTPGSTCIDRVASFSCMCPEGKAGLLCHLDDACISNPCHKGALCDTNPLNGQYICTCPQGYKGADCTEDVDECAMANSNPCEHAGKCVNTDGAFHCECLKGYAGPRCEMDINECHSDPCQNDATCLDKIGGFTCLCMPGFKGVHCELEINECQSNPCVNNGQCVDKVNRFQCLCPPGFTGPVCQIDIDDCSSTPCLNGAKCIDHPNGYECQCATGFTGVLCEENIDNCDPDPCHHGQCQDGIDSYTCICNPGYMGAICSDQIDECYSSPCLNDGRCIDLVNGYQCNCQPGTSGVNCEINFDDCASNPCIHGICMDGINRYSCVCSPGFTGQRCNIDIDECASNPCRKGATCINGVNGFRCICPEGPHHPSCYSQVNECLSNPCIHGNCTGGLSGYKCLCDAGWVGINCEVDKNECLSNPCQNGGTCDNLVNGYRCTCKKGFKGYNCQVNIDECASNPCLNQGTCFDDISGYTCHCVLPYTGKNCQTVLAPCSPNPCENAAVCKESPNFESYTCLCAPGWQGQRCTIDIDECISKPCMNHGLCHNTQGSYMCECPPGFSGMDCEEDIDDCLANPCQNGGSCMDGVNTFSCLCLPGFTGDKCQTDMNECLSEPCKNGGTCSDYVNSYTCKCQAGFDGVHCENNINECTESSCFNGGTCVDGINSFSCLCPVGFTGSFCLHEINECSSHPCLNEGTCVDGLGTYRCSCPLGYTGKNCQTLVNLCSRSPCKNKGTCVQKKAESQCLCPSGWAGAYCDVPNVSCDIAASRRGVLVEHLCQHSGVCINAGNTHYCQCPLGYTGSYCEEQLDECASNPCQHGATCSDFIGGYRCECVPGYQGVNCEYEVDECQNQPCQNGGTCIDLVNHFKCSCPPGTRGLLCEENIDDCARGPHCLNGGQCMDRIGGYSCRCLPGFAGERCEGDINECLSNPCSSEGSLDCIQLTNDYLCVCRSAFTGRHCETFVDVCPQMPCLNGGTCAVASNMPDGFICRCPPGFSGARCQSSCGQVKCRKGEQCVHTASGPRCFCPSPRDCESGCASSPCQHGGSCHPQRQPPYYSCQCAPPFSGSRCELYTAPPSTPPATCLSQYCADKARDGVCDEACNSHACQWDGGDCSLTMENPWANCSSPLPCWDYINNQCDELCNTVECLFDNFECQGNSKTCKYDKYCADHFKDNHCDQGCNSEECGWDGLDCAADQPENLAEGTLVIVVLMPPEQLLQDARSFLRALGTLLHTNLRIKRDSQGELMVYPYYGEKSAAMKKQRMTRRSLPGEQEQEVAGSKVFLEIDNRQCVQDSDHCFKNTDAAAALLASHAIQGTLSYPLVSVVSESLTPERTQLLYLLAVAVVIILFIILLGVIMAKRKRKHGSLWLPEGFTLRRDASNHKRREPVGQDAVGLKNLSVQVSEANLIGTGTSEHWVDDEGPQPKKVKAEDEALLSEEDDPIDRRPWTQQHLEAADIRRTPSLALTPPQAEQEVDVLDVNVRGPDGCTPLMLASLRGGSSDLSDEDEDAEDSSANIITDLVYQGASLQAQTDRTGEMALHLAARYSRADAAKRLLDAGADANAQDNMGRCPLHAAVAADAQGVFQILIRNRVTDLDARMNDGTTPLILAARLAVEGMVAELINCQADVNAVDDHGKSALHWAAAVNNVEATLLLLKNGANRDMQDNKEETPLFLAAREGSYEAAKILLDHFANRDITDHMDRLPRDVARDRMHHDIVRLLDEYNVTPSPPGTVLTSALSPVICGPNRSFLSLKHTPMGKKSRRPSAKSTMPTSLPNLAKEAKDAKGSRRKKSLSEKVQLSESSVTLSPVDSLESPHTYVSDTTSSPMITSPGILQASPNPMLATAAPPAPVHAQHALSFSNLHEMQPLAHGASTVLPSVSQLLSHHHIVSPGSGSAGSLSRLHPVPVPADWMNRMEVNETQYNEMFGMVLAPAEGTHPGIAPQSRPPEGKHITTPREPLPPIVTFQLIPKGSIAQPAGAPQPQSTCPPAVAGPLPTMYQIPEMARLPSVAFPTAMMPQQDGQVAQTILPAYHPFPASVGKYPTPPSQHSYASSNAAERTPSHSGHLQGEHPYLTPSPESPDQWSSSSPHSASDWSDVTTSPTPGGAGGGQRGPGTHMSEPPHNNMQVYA

[6] = target: Pro-neuregulin-1, membrane-bound isoform (Homo sapiens) (UniProt Q02297); test: small molecules binding neuregulin-1 protein – biochemical, small-molecule microarray, fluorescence 635/667, psychiatric disease protein project, primary screen (AID 1075); details: NRG1 binding, 635 nm fluorescence, higher = more signal;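 further: score combines 667 nm spot fluorescence with signal to noise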
[7] = system: Neuregulin-1 EGF-like domain; test: small molecules binding NRG1 EGF domain – biochemical, small-molecule microarray, 635 nm fluorescence, primary screen (AID 1081); details: higher = more signal;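 further: binding of the protein to compounds printed on small-molecule microarray slides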
[8] = FRG1 expression reporter modulators in myotubes – cell-based, C2C12 myotubes, firefly/Renilla luciferase, luminescence, FRG1 inhibition for FSHD, primary screen (AID 1084); details: FRG1 promoter luciferase, higher = more signal, called active from +8 up or from −8 down
[9] = small molecules captured by biotinylated probe aFST – biochemical, small-molecule microarray, fluorescence 635/667, stem cell growth factor project, primary screen (AID 1086); details: higher = more signal;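 further: score merges 667 nm fluorescence with signal-to-noise of each printed compound spot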
[10] = binders of probe aHhip on microarray, primary screen, stem cell growth factor project, biochemical, small-molecule microarray, fluorescence 635/667 (AID 1087); details: higher = more signal;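 further: score merges spot fluorescence at 667nm with spot signal to noise ratio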
[11] = system: PRMT1 (protein arginine N-methyltransferase 1); test: small molecules binding arginine methyltransferase PRMT1 – biochemical, small-molecule microarray, 635 nm fluorescence, primary screen (AID 1088); details: higher = more signal;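 further: binding of Prmt1 protein to compounds spotted on small-molecule microarray slides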
[12] = growth effects on S. cerevisiae YJM789 – YJM789 clinical isolate, OD600, 24 h, basal, primary screen (AID 1089); details: higher = more signal, called active from +8 up or from −8 down;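 further: growth of clinical yeast isolate S. cerevisiae YJM 789 seeded 1000 cells per well; test concentration not given here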
[13] = S. pombe growth modifiers, basal conditions – strain 972, OD600, 24 h, no modulator, primary screen (AID 1090);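 further: basal condition with compound alone and no growth modifier present; test concentration not given here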; details: S. pombe 972 growth, higher = more signal, called active from +8 up or from −8 down
[14] = budding yeast growth modifiers under rapamycin – strain BY4716, OD600, 96 h, primary screen (AID 1091); further: test concentration not given here; details: S. cerevisiae BY4716 + rapamycin, higher = more signal, called active from +8 up or from −8 down
[15] = target: Torsin-1A-interacting protein 2 (Homo sapiens) (UniProt Q8NFQ8); test: small molecules binding lysate-expressed LULL1 – cell lysate, human LULL1 lysate, 635/667 nm fluorescence, primary screen (AID 1092); details: small-molecule microarray, hLULL1 lysate binding, 635 nm fluorescence; higher = more signal;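 further: probe is lysate of COS7 cells overexpressing human LULL1; score merges per-feature 667 nm fluorescence with signal-to-noise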
[16] = optical density change of DRC41 E. coli – strain DRC41, OD650, 24 h, E. coli filamentation project, primary screen (AID 1093);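 further: MC1000 strain lacking acrAB efflux and sulA so SOS filamentation is blocked; test concentration not given here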; details: E. coli DRC41 growth, higher = more signal, called active from +8 up or from −8 down
[17] = probe aLefty2 binding to arrayed compounds – biochemical, biotinylated probe, 635/667 nm fluorescence, primary screen (AID 1094); details: small-molecule microarray, higher = more signal;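 further: score merges spot fluorescence near 667 nm with spot signal-to-noise ratio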
[18] = system: Noggin (protein binding on small-molecule microarray); test: small molecules binding Noggin protein – biochemical, 635/667 nm fluorescence, primary screen (AID 1095); details: 635 nm fluorescence, higher = more signal;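 further: score merges 667 nm feature fluorescence with signal to noise over triplicate slides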
[19] = target: Neurogenic locus notch homolog protein 3 (Homo sapiens) (UniProt Q9UM47); test: small molecules binding NOTCH3 protein – biochemical, 635/667 nm fluorescence, primary screen (AID 1096); details: small-molecule microarray, 635 nm fluorescence, higher = more signal
Neurogenic locus notch homolog protein 3 (Homo sapiens), sequence (Q9UM47 whole entry, looked up): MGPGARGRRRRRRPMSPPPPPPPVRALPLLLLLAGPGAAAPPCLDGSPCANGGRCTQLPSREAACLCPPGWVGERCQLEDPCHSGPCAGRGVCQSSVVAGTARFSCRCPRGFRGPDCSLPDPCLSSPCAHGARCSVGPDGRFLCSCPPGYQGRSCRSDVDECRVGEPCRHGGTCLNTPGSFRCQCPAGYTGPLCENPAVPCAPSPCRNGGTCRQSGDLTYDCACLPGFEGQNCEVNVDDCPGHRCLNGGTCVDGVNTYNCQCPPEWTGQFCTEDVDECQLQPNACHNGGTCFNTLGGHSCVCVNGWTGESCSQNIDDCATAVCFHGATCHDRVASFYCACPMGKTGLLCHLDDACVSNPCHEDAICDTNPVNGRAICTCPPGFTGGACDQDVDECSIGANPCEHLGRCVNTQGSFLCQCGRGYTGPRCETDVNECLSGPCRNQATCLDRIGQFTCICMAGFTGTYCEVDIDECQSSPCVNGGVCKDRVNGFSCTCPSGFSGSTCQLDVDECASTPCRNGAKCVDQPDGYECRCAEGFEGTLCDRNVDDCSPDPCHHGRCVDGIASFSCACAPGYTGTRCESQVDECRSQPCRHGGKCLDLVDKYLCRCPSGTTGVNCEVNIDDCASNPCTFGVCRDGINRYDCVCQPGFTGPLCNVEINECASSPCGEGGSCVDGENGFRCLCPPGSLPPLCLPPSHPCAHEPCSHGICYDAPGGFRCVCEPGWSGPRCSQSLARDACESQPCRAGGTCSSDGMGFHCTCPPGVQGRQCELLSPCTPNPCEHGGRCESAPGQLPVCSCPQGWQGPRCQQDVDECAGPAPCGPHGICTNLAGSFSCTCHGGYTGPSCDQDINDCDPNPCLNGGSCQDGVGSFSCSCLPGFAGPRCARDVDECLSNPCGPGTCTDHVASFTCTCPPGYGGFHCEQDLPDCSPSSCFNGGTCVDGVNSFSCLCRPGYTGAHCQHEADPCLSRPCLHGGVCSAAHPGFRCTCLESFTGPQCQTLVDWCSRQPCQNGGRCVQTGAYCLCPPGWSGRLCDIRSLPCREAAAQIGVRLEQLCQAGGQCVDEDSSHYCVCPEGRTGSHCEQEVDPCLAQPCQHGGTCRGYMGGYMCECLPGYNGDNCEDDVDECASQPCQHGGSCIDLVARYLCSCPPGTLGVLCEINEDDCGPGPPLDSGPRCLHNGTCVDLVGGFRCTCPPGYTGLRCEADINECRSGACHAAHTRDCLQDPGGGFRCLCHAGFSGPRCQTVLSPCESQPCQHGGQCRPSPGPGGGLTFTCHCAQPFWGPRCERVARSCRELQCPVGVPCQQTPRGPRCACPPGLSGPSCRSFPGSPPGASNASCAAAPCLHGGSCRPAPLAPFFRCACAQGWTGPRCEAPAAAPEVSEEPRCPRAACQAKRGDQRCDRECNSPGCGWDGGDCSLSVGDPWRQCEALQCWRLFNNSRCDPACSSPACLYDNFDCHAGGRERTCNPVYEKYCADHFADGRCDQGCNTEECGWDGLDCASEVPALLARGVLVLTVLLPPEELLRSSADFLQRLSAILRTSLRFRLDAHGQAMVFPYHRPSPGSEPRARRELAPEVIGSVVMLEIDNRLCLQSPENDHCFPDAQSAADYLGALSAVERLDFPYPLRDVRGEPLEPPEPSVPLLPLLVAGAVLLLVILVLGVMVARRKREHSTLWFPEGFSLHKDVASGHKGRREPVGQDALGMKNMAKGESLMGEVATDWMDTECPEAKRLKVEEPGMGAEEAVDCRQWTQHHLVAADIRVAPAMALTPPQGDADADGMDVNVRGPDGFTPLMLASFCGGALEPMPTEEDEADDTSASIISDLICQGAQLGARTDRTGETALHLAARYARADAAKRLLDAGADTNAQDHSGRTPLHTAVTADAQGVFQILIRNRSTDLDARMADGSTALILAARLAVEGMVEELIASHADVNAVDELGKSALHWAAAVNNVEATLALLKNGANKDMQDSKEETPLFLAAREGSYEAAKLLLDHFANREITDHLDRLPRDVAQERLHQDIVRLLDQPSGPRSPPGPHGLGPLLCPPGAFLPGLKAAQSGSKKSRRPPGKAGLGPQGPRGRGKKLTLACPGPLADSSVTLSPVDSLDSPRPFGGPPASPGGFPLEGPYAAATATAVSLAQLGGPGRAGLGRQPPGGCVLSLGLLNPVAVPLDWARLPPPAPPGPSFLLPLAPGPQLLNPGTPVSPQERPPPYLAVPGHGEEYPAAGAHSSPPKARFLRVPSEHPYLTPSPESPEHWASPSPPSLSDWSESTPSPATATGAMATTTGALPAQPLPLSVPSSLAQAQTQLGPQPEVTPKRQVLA

[20] = probe aEGFR binding to arrayed compounds – biochemical, biotinylated probe, 635/667 nm fluorescence, primary screen (AID 1097); details: small-molecule microarray, higher = more signal;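 further: probe is a biotinylated anti-EGFR antibody binding compounds printed on slides; score combines fluorescence near 667 nm and signal to noise of each spot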

SMILES	composite z-score [1]	composite z-score [2]	composite z-score [3]	composite z-score [4]	composite z-score [5]	composite z-score [6]	composite z-score [7]	z-score [8]	composite z-score [9]	composite z-score [10]	composite z-score [11]	z-score [12]	z-score [13]	z-score [14]	composite z-score [15]	z-score [16]	composite z-score [17]	composite z-score [18]	composite z-score [19]	composite z-score [20]
C=C(COC)/C(=C/C[C@@H](OC(C)=O)c1cccc(OCCO)c1)c1cnc2ccccc2c1	0.305	-0.116	-0.076	0.826	1.63	0.679	1.18	3.42 (inactive)	0.134	-0.214	1.38	-2.07 (inactive)	-6.62 (inactive)	-1.38 (inactive)	1.07	1.03 (inactive)	0.0303	0.822	1.04	-0.0653
O=C1NC(=O)C2C1C=CC(C(O)c1ccc(F)cc1)N2Nc1ccc(Cl)cc1Cl (stereo not given)	0.848	-0.335	0.103	0.336	0.916	1.8	0.885	-0.068 (inactive)	0.0708	-0.374	0.589	-25.3 (active)	-7.26 (inactive)	-0.0449 (inactive)	3.02	-1.3 (inactive)	0.096	-0.749	0.14	-0.123
O=C1C2C=CC(C(O)C(c3ccccc3)c3ccccc3)N(Nc3ccccc3F)C2C(=O)N1c1ccccc1 (stereo not given)	-0.117	0.975	0.11	1.03	1.63	1.76	1.32	-0.243 (inactive)	1.5	-0.121	1.52	0.504 (inactive)	0.973 (inactive)	1.75 (inactive)	3.58	-1.06 (inactive)	0.0943	0.295	1.02	0.162
COC(=O)[C@@]1(Cc2ccc(F)cc2)[C@H]2c3cc(C(=O)N4CCCC4)n(CCc4c[nH]c5cc(F)ccc45)c3C[C@H]2CN1C(=O)c1ccccc1	0.198	0.197	0.289	0.634	1.68	2.01	1.35	0.53 (inactive)	1.69	0.281	0.765	0.0277 (inactive)	1.24 (inactive)	1.94 (inactive)	3.39	-0.167 (inactive)	0.605	0.344	1.02	0.756
C=CCNC(=O)[C@@H]1[C@H]2C(=O)O[C@H](c3ccccc3)[C@H](c3ccccc3)N2[C@H](c2ccc(OCCO)cc2)[C@@]12C(=O)Nc1ccc(C#CCNC(N)=O)cc12	0.18	-0.262	-0.22	0.169	-1.01	0.43	0.184	0.243 (inactive)	0.675	-0.191	0.872	0.696 (inactive)	-0.279 (inactive)	1.92 (inactive)	1.8	0.0528 (inactive)	-0.0368	0.216	0.266	-0.182

From PubChem BioAssay
